The values that follow come from PubChem BioAssay AID1893 (NMMLSC, 2009).

Structures are written as SMILES. About 120 (2%) of roughly 5,900 compounds were called active. A selection follows. A number with no mark means an inactive call. No stated cut-off is given here; in the data, active means percent response mostly above about 71% (no sharp cut-off); inactive means mostly below about 38%.

The subject of this test is MEKK2 (MAP3K2) mutant PB1 domain binding MEK5, human. The test is described as follows: mutant MEKK2 PB1-MEK5 binding signal retest – biochemical, single concentration, multiplex bead flow cytometry, confirmation (AID 1893).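 Further: higher means compound restores mutant binding toward wildtype level.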 As to conditions: Alexa488-MEK5 binding to MEKK2 mutant, at 10 µM, stronger effect = higher value. (In general: In flow cytometry, cells or beads pass a laser one at a time.)
Regarding `Cc1cccc(CN2CCC(CNC(=O)Nc3ccc(F)c(Cl)c3)CC2)c1`, the percent response was 8%.
For `Cn1ccc(=Nc2ccc(NC(=O)c3ccc(N=c4ccn(C)c5ccc([N+](=O)[O-])cc45)cc3)cc2)cc1`, the percent response was 28%.
Take `COc1ccccc1CC(=O)Nc1ccc([N+](=O)[O-])cc1OC`: the percent response is 0%.
On to `Cn1c(SCc2nc3ccccc3s2)nnc1-c1ccc2c(c1)OCO2`, for which the percent response was 0%.
For `CCOC(=O)c1c(NC(=O)c2ccc(S(=O)(=O)N(C)CC3CCCO3)cc2)sc2c1CC(C)(C)NC2(C)C` (stereo unspecified), the percent response was 7%.
For the molecule `Cc1nc2cc(S(=O)(=O)C(F)(F)F)ccc2s1`, the percent response was -1%.
To `O=C(O)/C=C\C(=O)Nc1ccc(OCc2ccccc2)cc1` belongs -4%; to `CCOC(=O)N1CCN(CC(=O)n2c(C)c(C)c3ccccc32)CC1`, -3%.
As for `CN(C)CCCNC(=O)c1cc(C(=O)Cc2ccc(Cl)cc2)c[nH]1`, the percent response is 3%.
To `O=C1NCC(=O)N(Cc2ccccc2)/C1=C/c1ccccc1` belongs -16%.
To `COc1ccccc1OCCNCC(O)COc1cccc2[nH]c3ccccc3c12` (stereo unspecified) belongs 34%; to `COC(=O)c1nc2n(n1)C(c1ccc([N+](=O)[O-])cc1)C(C(=O)Nc1ccc(Cl)cc1)=C(C)N2` (stereo unspecified), 2%; to `CN(C)CC(O)COc1ccc(C(C)(C)c2ccc(OCC(O)CN(C)C)cc2)cc1` (stereo unspecified), 48%.
As for `O=C(CN1C(=O)c2cccnc2Oc2ccc(Cl)cc21)Nc1ccc(F)cc1`, the percent response was 1%.
In the case of `O=C(OCC1O[C@@H](OC(=O)c2cc(O)c(O)c(O)c2)[C@@H](OC(=O)c2cc(O)c(O)c(O)c2)[C@@H](OC(=O)c2cc(O)c(O)c(O)c2)[C@@H]1OC(=O)c1cc(O)c(O)c(O)c1)c1cc(O)c(O)c(O)c1` (stereo partly specified), the percent response is -34%.
Regarding `CCOC(=O)c1c(Cc2ccc(Cl)cc2)c[nH]c1C`, the percent response was 0%.
For the molecule `COC(=O)C1=NN(c2ccccc2)C2C(=O)N(c3ccccc3OC)C(=O)C12` (stereo unspecified), the percent response was -1%.
To `Cc1cccc(CSc2nnc(C)c(=O)n2N)c1` belongs -2%; to `CC1CCN(C2=NC(=O)/C(=C/c3cn[nH]c3-c3ccccc3)S2)CC1`, -9%.
Turning to `COc1cc(-c2nnc(Cn3cc(C(F)(F)F)ccc3=O)o2)cc(OC)c1OC`, the percent response is 1%.
To `CN(CC(=O)Nc1cccc(F)c1)CC(=O)Nc1cccc([N+](=O)[O-])c1` belongs -3%; to `COc1cc(C)nc(N2CCCC(C(=O)NCC(C)C)C2)n1` (stereo unspecified), -2%.
To `COc1cccc(NC(=S)NCCCN2CCOCC2)c1` belongs 6%; to `N/C(=N\OS(=O)(=O)c1cccc([N+](=O)[O-])c1)c1ccncc1`, 3%; to `CSCC[C@H](NC(=O)CCCn1nnc2ccccc2c1=O)C(=O)O`, 1%.
To `FC(F)(F)c1nc(-c2ccccc2)ncc1-c1nnnn1-c1ccccc1` belongs -6%; to `O=C(CSc1ccc(-c2ccc(F)cc2)nn1)Nc1ccc2c(c1)OCCO2`, 4%; to `COc1ccc(C(=O)NCC(=O)N/N=C/c2ccc([N+](=O)[O-])o2)cc1OC`, -10%.
With `Cc1ccc(N2C(=O)CC(N3CCSCC3)C2=O)c(C)c1` (stereo unspecified), the percent response is 2%.
For `COc1cccc(Nc2ncccc2C(=O)O)c1` the value was -5%; for `CCOc1nnc(C)c2c(C)n(-c3cccc(Cl)c3)nc12`, -10%.
To `CC(=O)Nc1ccc(N2CCOCC2)c(C(=O)Nc2cccc(C)c2)c1` belongs 3%; to `CCCCOC(=O)c1ccc(N2C(=O)CC(N3CCN(C/C=C/c4ccccc4)CC3)C2=O)cc1` (stereo unspecified), 12%; to `c1ccc(Nc2nc(N3CCOCC3)c3ccccc3n2)cc1`, 21%.
In the case of `COc1ccc(CC(=O)N2N=C(C)CC2(O)C(F)(F)F)cc1` (stereo unspecified), the percent response is -3%.
As for `C=CCN1C=C2C(=O)C(C)(OC(=O)CCc3ccccc3)C(=O)C=C2C=C1c1ccc(C#N)cc1` (stereo unspecified), the percent response was -1%.
For `C/C(=N\NC(=O)CNC(=O)C(c1ccccc1)c1ccccc1)c1ccc(C)cc1` the value was 7%.
For `O=C(O)C1CCN(c2ccc([N+](=O)[O-])cc2[N+](=O)[O-])CC1` the value was 6%; for `COc1ccc(CCn2c(NN=C3CCCC3)nc3c2c(=O)[nH]c(=O)n3C)cc1`, 3%; for `Clc1ccc(-c2nnc(SCc3nc4ccccc4s3)o2)cc1`, -4%.
To `CN1CCN(/N=C/c2ccc(C#N)cc2)CC1` belongs -4%; to `C=C(C)C1CC=C(C)/C(=N\NC(=O)CNc2ccccc2OC)C1` (stereo unspecified), 10%; to `CCNC(=O)CSc1nc(-c2ccccc2)cs1`, -1%.
Consider `Cc1cc(Cl)ccc1OCc1nc(-c2ccncc2)no1`, for which the percent response was -15%.
For `CN1C(=O)/C(=C\c2ccc(-c3ccccc3)o2)SC1=S` the value was -31%.
For `O=C(O)CC(Cc1ccccc1)C(=O)Nc1ccc([N+](=O)[O-])cc1` (stereo unspecified) the value was -3%; for `CCCCCCCCCCOC(=O)Cn1c(COc2cccc(OC)c2)[n+](C)c2ccccc21`, 115% (active); for `CCN1CCN(CCNC(=O)c2ccc(/C=C3/Sc4ccccc4N(Cc4cccc(C)c4)C3=O)cc2)CC1`, 79% (active).
On to `Cc1nn(-c2ccccc2)c(C)c1NC(=O)CCl`, for which the percent response was -2%.
To `COCCN1C=C2C(=O)C(C)(OC(=O)C3CCCC3)C(=O)C=C2C=C1c1ccsc1` (stereo unspecified) belongs -2%.
`O=C(/C=C/Nc1ccccc1)c1cnc(-c2ccccc2)s1`: the percent response is 7%.
For the molecule `Cn1c2ccccc2c(=O)c2c(=O)n(Cc3ccco3)c(COc3ccccc3)nc21`, the percent response was -6%.
As for `O=c1c(/C=N/O)coc2ccc(Cl)cc12`, the percent response is -2%.
Consider `COC(=O)CCc1sc(Nc2ccc(Br)cc2)nc1-c1ccc(OC)cc1`, for which the percent response was 9%.
Turning to `CC(C)CC(=O)NC(=S)NCc1ccccc1`, the percent response was -3%.
For `Cc1ccc(CNC(=O)Cn2c(=O)c3sccc3n(Cc3cccc([N+](=O)[O-])c3)c2=O)cc1` the value was 2%; for `Cc1cccc(OCC(O)CN2CCN(CCN3C(=O)c4cccc5cccc(c45)C3=O)CC2)c1C` (stereo unspecified), 3%; for `Cc1ccc(NC(=S)N(CCCN2CCCC2)Cc2cccn2Cc2ccc(Cl)cc2)cc1`, 13%.
For `Cn1c(=NC(=O)CSCC(=O)N2CCCCC2)sc2ccccc21` the value was 8%; for `C=CCN(CC=C)S(=O)(=O)c1ccc(C(=O)Nc2sc3c(c2C(N)=O)CCCCC3)cc1`, 1%; for `O=C(NCCCN1CCCCCC1)c1ccc(N2CCCC2=O)cc1`, 38%.
To `CNC(=O)/C(=C\C=C\c1ccccc1)NC(=O)c1ccc([N+](=O)[O-])cc1` belongs 7%; to `Cc1ccccc1CCN(CC(=O)NC1CCCCC1)C(=O)c1csnn1`, -24%; to `Cc1cccc(-c2ncc(CN3CCC(CO)(CCCc4ccccc4)CC3)cn2)c1`, 9%.
`COc1ccc(SC[C@H](Cc2ccccc2)N2CCN(CCc3ccccc3)CCC2=O)cc1`: the percent response is 16%.
For the molecule `O=C(CC1SCCNC1=O)Nc1ccc(Cl)c(Cl)c1` (stereo unspecified), the percent response is 4%.
`N=c1c2c(-c3ccccc3)c(-c3ccccc3)n(Cc3ccccc3)c2ncn1CCCO`: the percent response is 21%.
For `O=C(c1ccco1)N1CCN(c2cccc(Cl)c2)CC1` the value was 0%; for `CC(C)(C)NC(=O)c1cccc(NC(=O)Cc2ccc(Br)cc2)c1`, 1%.
For `Cc1ccccc1-c1ccc(Nc2ccc(C(=O)N3CCOCC3)cc2)nn1` the value was 4%; for `CC1CN(C(=O)c2ccccc2NS(=O)(=O)c2cccc([N+](=O)[O-])c2)CC(C)O1` (stereo unspecified), 0%; for `C[C@H]1CCC(=O)N([C@H](CSc2ccccc2)Cc2ccccc2)CC1`, 8%.
With `COc1ccc(C2CC(=O)Nc3cc(C)c(C)cc32)c(OC)c1OC` (stereo unspecified), the percent response was 4%.
To `O=C(Cc1cccc2ccccc12)Nc1ccc2oc(-c3ccccc3)nc2c1` belongs 10%; to `COc1ccc(CCNC(=O)CSc2nnc3ccc(-c4ccncc4)nn23)cc1`, 6%; to `Cc1ccc2c(c1)C1CN(C)CCC1N2S(=O)(=O)c1ccc(Oc2ccc([N+](=O)[O-])cc2)cc1` (stereo unspecified), 61%.
For `COC(=O)c1cc(NC(=O)c2cc(C(C)(C)C)nn2Cc2cccc(C)c2)ccc1N1CCOCC1` the value was -5%; for `Cc1cnc(NC(=O)Cn2cnc3c2c(=O)n(C)c(=O)n3C)s1`, -16%.
Take `Cc1cccn2c(=O)c(/C=C3\SC(=S)N(CC(C)C)C3=O)c(NCCCOC(C)C)nc12`: the percent response was -25%.
On to `CC(=O)N1CCN(S(=O)(=O)c2ccc(C)c([N+](=O)[O-])c2)C1C(C)C` (stereo unspecified), for which the percent response was -1%.
Turning to `COc1cc(Br)c(-c2sc(Nc3ccccc3)n[n+]2-c2ccccc2)cc1OC`, the percent response is 14%.
For `CCOc1ccc(S(=O)(=O)N(CC(=O)O)c2ccccc2)cc1` the value was 1%; for `O=C(c1ccc(Br)o1)N(c1ccccn1)C1CCCCC1`, 3%.
For `O=C(NC1CCN(Cc2ccccc2)CC1)c1ccc(Oc2cc(Cl)cc(Cl)c2)o1` the value was 10%; for `N=C1/C(=C/c2cccn2-c2cccc([N+](=O)[O-])c2)C(=O)N=C2SC=CN12`, -6%.
As to `CC(C)CC(=O)N1CCN(Cc2ccccc2Br)CC1`, the percent response is 3%.
To `O=C(NCCN1CCOCC1)[C@H](Cc1ccccc1)N1C(=O)c2ccccc2C1=O` belongs 2%; to `Cc1ccccc1C(=O)NNC(=O)CN1C(=O)c2ccccc2C1=O`, -10%; to `CCCn1c(=N)n(CC(=O)c2ccc(Cl)c(Cl)c2)c2ccccc21`, 33%.
To `CCC(C)OC(=O)C(C)Oc1ccc(-c2ccccc2)cc1` (stereo unspecified) belongs 10%; to `Cc1cccc(/C=N/NC(=O)CNc2cccc3ccccc23)n1`, 5%.
For `CN(C)CCCN(C(=O)COc1ccccc1)c1nc2c(Cl)cccc2s1` the value was 18%; for `COc1cccc(/C=N\NC(=O)C2=NNC(=O)C2C)c1O` (stereo unspecified), 1%; for `COc1cc(NC(=S)NCc2ccco2)c(OC)cc1Cl`, 3%.
For `CCOc1ccc(S(=O)(=O)NCCCn2ccnc2)cc1NC(C)=O`, the percent response was -6%.
Take `O=C(CCCO)N/N=C/c1cc(Br)ccc1O`: the percent response is -1%.
As to `c1ccc2c(c1)C(=NC1CCCCC1)NC2=NC1CCCCC1`, the percent response is 18%.
For `COc1cccc(OC)c1C(=O)Nc1ccc(Cc2ccncc2)cc1` the value was -2%; for `Cc1cn(COC/C=C/c2ccccc2)c(=O)[nH]c1=O`, 2%.
For `O=C(COC(=O)CNC(=O)c1ccco1)Nc1ccc(F)cc1` the value was 1%.
Turning to `CCN(CC)CCOc1ccc2c(c1)C(=NNC(=O)c1ccccn1)c1cc(OCCN(CC)CC)ccc1-2`, the percent response was 75% (active).
For `CC(C)C(=O)N1c2ccccc2NC2=C(C(=O)CCC2)C1c1ccc(N(C)C)cc1` (stereo unspecified) the value was 10%.
To `C#CCOCCOCCOCCNc1nc(N2CCN(C(=O)C([C@@H](C)CC)n3cc(C(N)COC(=O)C(F)(F)F)nn3)CC2)nc(N2CCN(C(=O)[C@H](CCCCN)n3cc(C(N)CC(C)C)nn3)CC2)n1` (stereo partly specified) belongs 52%.
To `Cc1ccc(S(=O)(=O)/N=S(\C)C(C)C)cc1` (stereo unspecified) belongs -3%.
Consider `CCOC(=O)c1c(-c2ccccc2)csc1NC(=S)NC(=O)c1ccccc1`, for which the percent response was 0%.
`c1ccc(CN2CCC(N=C3NN=C(c4ccc5c(c4)OCCO5)CS3)CC2)cc1`: the percent response was 52%.
Regarding `CC(C)(C)NC(=O)Cn1cnc([N+](=O)[O-])n1`, the percent response was -7%.
For `COc1ccc(C(=O)C[n+]2ccc(C)cc2)cc1` the value was 6%; for `CCCCCCCCCCOC(=O)Cn1c(COc2ccc(C)cc2)[n+](C)c2ccccc21`, 74% (active).
For `Cc1[nH]c2ccc(S(N)(=O)=O)cc2c1C` the value was -1%; for `CN(C)CCCNC(=S)N1CCN(c2nc(-c3ccccc3)cs2)CC1`, 14%.
